Laboratory results from the supplement of paper PMC9844399.
Structures can show the parent of a compound that is named as a salt.
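Note: Hoechst-stained nuclei counted by automated confocal imaging of four fields per well in 384-well plates, with the robust Z-score based on the per-plate DMSO median and robust SD.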

These molecules were tested on HeLa (assay: nuclear count per well, robust Z-score vs DMSO; higher = more cells (less toxicity)). Conditions: 10 µM; 6 h.
CCC(C)SSc1ncc[nH]1 (centres undefined) was tested, and the “nuclear count per well” value was -0.451. In the case of CN1CCC[C@H]1c1cccnc1 [Nicotine], the “nuclear count per well” value is reported as -0.477. With Cc1oncc1C(=O)Nc1ccc(C(F)(F)F)cc1 [Leflunomide] the “nuclear count per well” value was 0.618. In the case of CO/N=C(\C(=O)N[C@@H]1C(=O)N2C(C(=O)OCOC(=O)C(C)(C)C)=C(/C=C\c3scnc3C)CS[C@H]12)c1csc(N)n1 [Cefditoren Pivoxil], the “nuclear count per well” value is reported as 0.574. With Cn1cc(C2=C(c3cn(CCCSC(=N)N)c4ccccc34)C(=O)NC2=O)c2ccccc21 [Ro 31-8220 methanesulfonate salt] the “nuclear count per well” value was -1.75. O=C1CCC(N2C(=O)c3ccccc3C2=O)C(=O)N1 (centres undefined) [Thalidomide] was tested, and the “nuclear count per well” value was 0.328. For O=C(NCc1ncc(C(F)(F)F)cc1Cl)c1c(Cl)cccc1Cl [Fluopicolide], the “nuclear count per well” value was 1.27. CC(=O)NCCc1c(Cc2ccccc2)[nH]c2ccccc12 [Luzindole] was tested, and the “nuclear count per well” value was 0.983. CC(=O)O[C@H]1C(=O)[C@@]2(C)[C@H]([C@H](OC(=O)c3ccccc3)[C@]3(O)C[C@H](OC(=O)[C@H](O)[C@@H](NC(=O)c4ccccc4)c4ccccc4)C(C)=C1C3(C)C)[C@]1(OC(C)=O)CO[C@@H]1C[C@@H]2O [Taxol = Paclitaxel] was tested, and the “nuclear count per well” value was -2.61. [Cl-].[Li+] [Lithium Chloride] was tested, and the “nuclear count per well” value was 0.96. With Clc1ccc(COC(Cn2ccnc2)c2ccc(Cl)cc2Cl)c(Cl)c1 (centres undefined) [Miconazole] the “nuclear count per well” value was -0.276. O=C1O[C@H]([C@@H](O)CO)C(O)=C1O [L-Ascorbic Acid] was tested, and the “nuclear count per well” value was 0.672. CCn1cc(C(=O)O)c(=O)c2cc(F)c(N3CCNCC3)cc21 [Norfloxacin] was tested, and the “nuclear count per well” value was 0.93. CN1[C@@H]2CC[C@H]1C[C@@H](OC(c1ccccc1)c1ccccc1)C2 [Benztropine Mesylate] was tested, and the “nuclear count per well” value was 0.869. For COC(=O)C1=C(C)NC(C)=C(C(=O)OCCCN2CCC(c3ccccc3)(c3ccccc3)CC2)[C@H]1c1cccc([N+](=O)[O-])c1 [Niguldipine], the “nuclear count per well” value was 0.44. CCCCC[C@H](O)/C=C/[C@@H]1[C@@H](CC(=O)CCCCC(=O)O)[C@@H](O)C[C@H]1O [6-Keto-prostaglandin F1a] was tested, and the “nuclear count per well” value was -0.959. COC(=O)[C@@H]1[C@H]2C[C@H]3c4[nH]c5ccccc5c4CCN3C[C@@H]2CC[C@@H]1O [Yohimbine] was tested, and the “nuclear count per well” value was 1.44. In the case of Cc1c2oc3c(C)ccc(C(=O)N[C@@H]4C(=O)N[C@H](C(C)C)C(=O)N5CCC[C@H]5C(=O)N(C)CC(=O)N(C)[C@@H](C(C)C)C(=O)O[C@@H]4C)c3nc-2c(C(=O)N[C@@H]2C(=O)N[C@H](C(C)C)C(=O)N3CCC[C@H]3C(=O)N(C)CC(=O)N(C)[C@@H](C(C)C)C(=O)O[C@@H]2C)c(N)c1=O [Actinomycin D], the “nuclear count per well” value is reported as -9.21. With CCC[C@@H]1C[C@@H](C(=O)N[C@@H]([C@H]2O[C@H](SC)[C@H](O)[C@@H](O)[C@H]2O)[C@@H](C)O)N(C)C1 the “nuclear count per well” value was 0.942. For Cc1ccccc1C(=O)Nc1ccc(C(=O)N2CCCC(O)c3cc(Cl)ccc32)c(C)c1 (centres undefined) [Tolvaptan], the “nuclear count per well” value was 0.183. CN(C)CCOC(=O)C(c1ccccc1)C1(O)CCCC1 (centres undefined) [Cyclopentolate] was tested, and the “nuclear count per well” value was 0.953. In the case of CCCCC(=O)N(Cc1ccc(-c2ccccc2-c2nnn[nH]2)cc1)[C@H](C(=O)O)C(C)C [Valsartan], the “nuclear count per well” value is reported as 2.15. For C=CC[N+]1([C@H]2C[C@H]3[C@@H]4CC[C@H]5C[C@H](O)[C@@H](N6CCOCC6)C[C@]5(C)[C@H]4CC[C@]3(C)[C@H]2OC(C)=O)CCCC1 [Rocuronium Bromide], the “nuclear count per well” value was 1.14. In the case of CC(=O)O[C@@]12CO[C@@H]1C[C@H](O)[C@@]1(C)C(=O)[C@H](O)C3=C(C)[C@@H](OC(=O)[C@H](O)[C@@H](NC(=O)OC(C)(C)C)c4ccccc4)C[C@@](O)([C@@H](OC(=O)c4ccccc4)[C@H]21)C3(C)C [Docetaxel (Taxotere)], the “nuclear count per well” value is reported as -3.75. In the case of Nc1nc2[nH]cnc2c(=S)[nH]1 [Thioguanine (6-Thioguanine)], the “nuclear count per well” value is reported as -0.265. In the case of O=C(O)c1ccc2c3c1cccc3c(=O)n1c3ccccc3nc21 [STO-609-acetic acid], the “nuclear count per well” value is reported as -0.506. With CCCCCC#CCC#CCC#CCC#CCCCC(=O)O [5,8,11,14-Eicosatetraynoic acid] the “nuclear count per well” value was -0.123. For COCCc1ccc(OCC(O)CNC(C)C)cc1 (centres undefined) [Metoprolol Tartrate], the “nuclear count per well” value was 0.277. For Cc1ccc(C(=O)c2cc(O)c(O)c([N+](=O)[O-])c2)cc1 [Tolcapone], the “nuclear count per well” value was -0.498. CC(C)(Oc1ccc(CCNC(=O)c2ccc(Cl)cc2)cc1)C(=O)O [bezafibrate] was tested, and the “nuclear count per well” value was -0.397. CC(C)[C@@H](O)CC[C@@H](C)[C@H]1CC[C@H]2[C@@H]3CC=C4C[C@@H](O)CC[C@]4(C)[C@H]3CC[C@]12C [24(S)-hydroxycholesterol] was tested, and the “nuclear count per well” value was -0.395. In the case of CN1CCN(C(c2ccccc2)c2ccc(Cl)cc2)CC1 (centres undefined), the “nuclear count per well” value is reported as 0.39. For CCCCC/C=C\C/C=C\C/C=C\CCCCC(=O)O [Gamma-linolenic acid (18:3 n-6)], the “nuclear count per well” value was 0.117. In the case of CC(=O)NCCCS(=O)(=O)O [Acamprosate], the “nuclear count per well” value is reported as 0.283. In the case of CCN(CC)CC#CCOC(=O)C(O)(c1ccccc1)C1CCCCC1 (centres undefined) [Oxybutynin Chloride], the “nuclear count per well” value is reported as -1.31. For CN(C)CCOC(c1ccc(Cl)cc1)c1ccccn1 (centres undefined) [Carbinoxamine Maleate], the “nuclear count per well” value was 0.505. With C[C@H](CS)C(=O)N1CCC[C@H]1C(=O)O [Captopril] the “nuclear count per well” value was 0.479. In the case of COC(=O)Nc1nc2cc(C(=O)c3cccs3)ccc2[nH]1 [Nocodazole], the “nuclear count per well” value is reported as -3.65. In the case of CCC[C@H](N[C@H]1CCc2cc(F)cc(F)c2C1)C(=O)Nc1cn(C(C)(C)CNCC(C)(C)C)cn1, the “nuclear count per well” value is reported as 2.56.
